# Screening data deposited in PubChem by National Center for Advancing Translational Sciences (NCATS).
# Sfp inh: qHTS Assay for Inhibitors of Bacillus subtilis Sfp phosphopantetheinyl transferase (PPTase) | Biochemical Sfp PPTase activity, qHTS | 4'-phosphopantetheinyl transferase ffp (Bacillus subtilis), Q9F4F7 | Potency, µM, for inactives: largest response in the series, negative = inhibition, actives largely listed as inhibitors | AID 1490, 2009 | hit rate 3.5% among 310,000;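 note: the enzyme is Sfp with the accession as filed and its product quenches rhodamine fluorescence; 0% = enzyme reaction without inhibitor and -100% = no enzyme wells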
#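 Fluorescence-quenching assay: 15 nM Sfp-PPTase preincubated 15 min at room temperature with compound, then 5 uM rhodamine-CoA and 12.5 uM BHQ-2-labelled YbbR peptide added. Fluorescence (ex 525/em 598 nm) read at start and after 30 min; difference gives rate.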
# L3MBTL1 inh: qHTS Assay for the Inhibitors of L3MBTL1. Lethal(3)malignant brain tumor-like protein 1 (Homo sapiens), Q9Y468. Potency, µM (titrated, usually from 57.1 µM), for the others: top-dose activity, negative = inhibition, actives largely listed as inhibitors. hit rate 0.66% among 230,000. AlphaScreen L3MBTL1–H3K9me1 peptide binding. AID 485360, 2010; note: % is set by controls: 0 for no effect and ±100 for the full control effect; nearly all actives have a fitted effect of over 60% in size
#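 Displacement of a biotinylated histone H3(1-15) peptide monomethylated at Lys9 (75 nM) from L3MBTL1 (50 nM) was measured by AlphaScreen after a 30 min room-temperature compound incubation; cefsulodin titration served as intraplate control.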
# BAZ2B inh: qHTS Assay for Inhibitors of BAZ2B; Potency, µM (titrated, usually from 114 µM), for the others: at the highest dose activity change, negative = inhibition, most hits filed as inhibitors; hit rate 4.4% among 360,000; AID 504333, 2011; AlphaScreen BAZ2B-H3K14Ac peptide displacement; Bromodomain adjacent to zinc finger domain protein 2B (Homo sapiens), Q9UIF8; note: % is set by controls: 0 for no effect and ±100 for the full control effect; nearly all actives have a fitted effect of over 60% in size
# Target sequence (Q9UIF8 whole entry, looked up, the tested form may be a part): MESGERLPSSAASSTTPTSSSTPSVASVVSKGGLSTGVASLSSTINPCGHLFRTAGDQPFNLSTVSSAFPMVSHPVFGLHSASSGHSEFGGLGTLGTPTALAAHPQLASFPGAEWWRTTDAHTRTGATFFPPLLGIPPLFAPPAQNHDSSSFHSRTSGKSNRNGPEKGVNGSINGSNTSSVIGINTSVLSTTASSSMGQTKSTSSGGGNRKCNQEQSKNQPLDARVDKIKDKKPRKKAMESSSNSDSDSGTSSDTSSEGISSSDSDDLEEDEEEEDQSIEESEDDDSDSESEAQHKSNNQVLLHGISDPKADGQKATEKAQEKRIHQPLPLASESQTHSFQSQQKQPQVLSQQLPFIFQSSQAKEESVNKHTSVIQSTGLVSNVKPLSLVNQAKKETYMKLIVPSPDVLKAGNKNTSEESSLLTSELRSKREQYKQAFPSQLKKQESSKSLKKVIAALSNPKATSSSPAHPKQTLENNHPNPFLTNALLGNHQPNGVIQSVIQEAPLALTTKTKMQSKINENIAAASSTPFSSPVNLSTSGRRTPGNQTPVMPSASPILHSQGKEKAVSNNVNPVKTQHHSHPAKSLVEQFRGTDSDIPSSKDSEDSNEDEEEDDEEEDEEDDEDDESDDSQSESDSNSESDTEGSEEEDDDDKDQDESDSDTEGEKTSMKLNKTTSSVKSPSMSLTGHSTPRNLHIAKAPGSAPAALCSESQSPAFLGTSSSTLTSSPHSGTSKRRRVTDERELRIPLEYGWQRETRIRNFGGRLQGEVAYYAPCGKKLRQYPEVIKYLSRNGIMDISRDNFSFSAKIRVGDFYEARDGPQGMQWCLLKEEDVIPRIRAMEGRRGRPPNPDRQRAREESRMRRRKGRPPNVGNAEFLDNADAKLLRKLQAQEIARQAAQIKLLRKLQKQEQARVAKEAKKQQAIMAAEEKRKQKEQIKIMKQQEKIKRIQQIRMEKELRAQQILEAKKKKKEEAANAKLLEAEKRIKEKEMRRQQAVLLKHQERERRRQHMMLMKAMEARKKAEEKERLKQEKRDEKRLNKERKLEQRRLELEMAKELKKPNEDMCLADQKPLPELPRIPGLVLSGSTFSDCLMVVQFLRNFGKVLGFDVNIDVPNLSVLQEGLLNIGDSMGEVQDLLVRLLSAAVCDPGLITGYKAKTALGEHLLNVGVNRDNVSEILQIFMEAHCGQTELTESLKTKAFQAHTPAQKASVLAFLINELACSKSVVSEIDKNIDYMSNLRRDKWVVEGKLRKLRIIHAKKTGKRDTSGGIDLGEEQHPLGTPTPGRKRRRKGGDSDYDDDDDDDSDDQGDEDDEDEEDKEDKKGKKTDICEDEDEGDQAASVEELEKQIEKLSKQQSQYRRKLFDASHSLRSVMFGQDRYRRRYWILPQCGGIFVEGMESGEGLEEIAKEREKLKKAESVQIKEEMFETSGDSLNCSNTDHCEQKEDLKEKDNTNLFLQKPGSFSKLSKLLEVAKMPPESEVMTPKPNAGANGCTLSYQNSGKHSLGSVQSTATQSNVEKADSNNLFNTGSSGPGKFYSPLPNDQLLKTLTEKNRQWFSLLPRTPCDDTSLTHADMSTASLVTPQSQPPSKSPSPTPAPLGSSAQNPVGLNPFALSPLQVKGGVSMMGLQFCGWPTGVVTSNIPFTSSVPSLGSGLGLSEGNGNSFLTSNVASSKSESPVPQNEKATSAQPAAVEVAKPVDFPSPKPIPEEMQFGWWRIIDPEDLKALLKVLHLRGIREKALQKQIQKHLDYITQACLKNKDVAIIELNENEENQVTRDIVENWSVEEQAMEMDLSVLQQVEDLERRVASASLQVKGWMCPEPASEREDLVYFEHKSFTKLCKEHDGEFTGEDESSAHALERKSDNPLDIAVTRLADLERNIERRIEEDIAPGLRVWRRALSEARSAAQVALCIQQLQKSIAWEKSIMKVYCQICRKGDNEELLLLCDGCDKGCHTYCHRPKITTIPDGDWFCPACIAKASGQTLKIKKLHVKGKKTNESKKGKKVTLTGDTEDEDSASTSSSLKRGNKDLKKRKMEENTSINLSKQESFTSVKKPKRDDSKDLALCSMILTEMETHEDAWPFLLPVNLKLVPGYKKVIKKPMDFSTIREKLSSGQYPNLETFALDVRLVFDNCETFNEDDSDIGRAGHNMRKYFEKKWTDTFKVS
#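 Multi-concentration screen (max 110 uM) measuring displacement of acetylated histone H3 peptide from BAZ2B by AlphaScreen, using 50 nM protein, 50 nM peptide and 10 ug/mL streptavidin donor plus Ni-chelate acceptor beads.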
# JMJD2A Tudor inh: qHTS Assay for Inhibitors of JMJD2A-Tudor Domain; Lysine-specific demethylase 4A (Homo sapiens), O75164; AlphaScreen JMJD2A-Tudor / H3K4me3 peptide binding; Potency, µM (top dose mostly 114 µM), for the others: top-dose activity change, negative = inhibition, actives largely listed as inhibitors; hit rate 4.4% among 390,000; note: % is set by controls: 0 for no effect and ±100 for the full control effect; nearly all actives have a fitted effect of over 50% in size
# HP1b chromo inh: HTS for Inhibitors of HP1-beta Chromodomain Interactions with Methylated Histone Tails; AID 540317, 2011; hit rate 0.56% among 390,000; Chromobox protein homolog 1 (Homo sapiens), P83916; Potency, µM (titrated, usually from 114 µM), without a hit: at the top dose activity change, negative = inhibition, usual class: inhibitors; AlphaScreen HP1-beta / biotin-H3K9me3 peptide binding; note: nearly all actives have a fitted effect of over 70% in size
#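 HP1-beta protein (50 nM final) preincubated 30 min at room temperature with biotinylated H3(1-18)K9me3 peptide (50 nM) in PBS pH 7.4, 0.01% Tween-20, then compound added for 30 min. AlphaScreen streptavidin donor/nickel chelate acceptor beads (10 ug/mL final), 30 min dark, luminescence read.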
# G9a block: qHTS Assay for Inhibitors of Histone Lysine Methyltransferase G9a; Potency, µM (series often up to 102 µM), for inactives: at the top dose activity, negative = inhibition, actives largely listed as inhibitors; Histone-lysine N-methyltransferase EHMT2 (Homo sapiens), Q96KQ7; G9a H3K9 monomethylation, AlphaScreen, 2 h; hit rate 8.8% among 350,000; note: % is set by controls: 0 for no effect and ±100 for the full control effect; nearly all actives have a fitted effect of over 75% in size
#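 G9a (20 nM) was preincubated 15 min with compound, then reacted 2 h at room temperature with 500 nM biotin-H3K9 peptide and 20 µM SAM. Monomethyl-H3K9 detected by AlphaScreen using anti-H3K9me1 antibody.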
# * marks the source's active call; other numbers are inactive results; ? = inconclusive; nt = not tested or not shown; ! = a repeat was not active; [ ] = another dose, or the depositor's remark. This is a sample that favours compounds with a hit; in the whole collection about 12% have one here. Calls come from the whole dose curve; as a rule, active = well fitted curve in the direction sought with a large enough effect; inconclusive = small, poorly fitted or top-dose-only effect, or another doubt; inactive = no such curve, though single readings can be large; an effect the other way counts as inactive or inconclusive. Potency is the fitted concentration of half-maximal effect.
SMILES,Sfp inh,L3MBTL1 inh,BAZ2B inh,JMJD2A Tudor inh,HP1b chromo inh,G9a block
O=C(NCc1nnc(-c2nc3ccccc3[nH]2)o1)C1CCCCC1,nt,nt,nt,-4%,nt,nt
CCCCC(=O)N1CCN(c2nc3ccc(Cl)cc3s2)CC1,3%,nt,-1%,3%,42%,15%[0.501 µM]
Cn1c(=O)[nH]c(=O)c2c1nc(N/N=C/C(Br)=C/c1ccccc1)n2CCO,56µM*,nt,?,?,24%,nt
Cc1nc(S/C(=C/c2ccc(-c3cccc(Cl)c3)o2)C(=O)O)n[nH]1,45µM*,8%,8%,-17%,19%,21%[59 µM]
Cc1cc(C)c(S(=O)(=O)NC2CC(C)(C)NC(C)(C)C2)cc1Br,11%,7%,-8%,-10%,31%,15%[59 µM]
CCOc1ccc(-c2nnc3ccc(SCC(=O)Nc4nc5ccc(C)cc5s4)nn23)cc1,?,7%,2%,-7%[57.1 µM],52%,45µM*
CCc1nnc(NC(=O)CN2CCN(c3cccc(OC)c3)CC2)s1,-7%,-6%,-10%,-23%,14%,14µM*
COc1ccc(NC(=O)c2cc3c(=O)n(C)c4cc(Cl)ccc4c3s2)cc1Cl,nt,nt,3%,-11%,22%,-15%[59 µM]
CCC[C@H]1C[C@H](C(=O)N[C@@H]([C@H]2O[C@@H](SC)[C@@H](O)[C@@H](O)[C@@H]2O)[C@H](C)Cl)N(C)C1,26%,nt,nt,nt,nt,-17%[12.7 µM]
COc1ccc(-c2nn3c(=O)cc(CN4CCN(C(=O)Nc5ccc(C)c(Cl)c5)CC4)nc3s2)cc1,nt,nt,7%,-2%,23%[57 µM],0%[59 µM]
Cc1c(N=C/C=C2\N(C)c3ccccc3C2(C)C)c(=O)n(-c2ccccc2)n1C,0%,-9%,2%,-22%,-7%,10%
c1ccc(C(c2nnnn2C2CCCC2)N2CCN(c3ccccc3)CC2)cc1 (configuration not stated),2%,-10%,-33%,-22%,24%,-22%[59 µM]
C/C=C/C=C/C(=O)N1CC[C@]23c4ccccc4N[C@H]4N(C)c5cccc6c5[C@]42CCN([C@H]6C2OC2(C)C)[C@H]13 (some centres not stated),-12%,nt,50µM*,50µM*,-32%,?
CN(CC(=O)Nc1ccc(N2CCOCC2)cc1)CC(=O)Nc1ccc(Cl)cc1[N+](=O)[O-],-13%,-13%,56µM*,?,?,56µM*
COc1ccccc1N1CCN(Cc2ccco2)CC1,-24%,-4%,?,3.2µM*,-54%,?
COc1ccc(OCC(CO)N2CCN(c3ccccc3)CC2)cc1 (configuration not stated),nt,nt,nt,-19%,10%[57 µM],nt
CC(Nc1ccccc1)c1cc(Cl)ccc1O (configuration not stated),9%,-3%,-10%,-27%,8%,-11%[59 µM]
c1ccc(Oc2cccc3cccnc23)nc1,0%,10%,-2%,-10%,8%,8%
Cc1cc(C(=O)Nc2ccncc2)ccc1[N+](=O)[O-],18%,nt,-10%,9%,24%,14%
COC(=O)CCC(=O)OC1(C)C(=O)C2=CN(Cc3ccc(OC)cc3)C(c3ccc(OC)cc3)=CC2=C(Br)C1=O (configuration not stated),5%,nt,nt,50µM*,?,nt
CCC(C(=O)OC)n1cnc2c(nnn2-c2ccc(F)cc2)c1=O (configuration not stated),12%,4%,-5%,-8%,29%,20%
CCCOc1ccc(N2C(=O)CC(NCC(=O)OCC)C2=O)cc1 (configuration not stated),nt,nt,nt,-10%,27%,nt
COc1ccc(C(=O)/C=C/c2cn(CC(O)CN3CCCCCC3)c3ccccc23)cc1OC (configuration not stated),nt,nt,28µM*,?,-18%,?
Cc1ccc(N=CC=C2OC(C)(C)C(C)(C)O2)cc1,0%,-3%,-27%,1%,40%,?
N#Cc1nc(-c2ccccc2)oc1N1CCN(C(=O)c2ccco2)CC1,-4%,nt,2%,-28%,-18%,40µM*
SMILES,Sfp inh,L3MBTL1 inh,BAZ2B inh,JMJD2A Tudor inh,HP1b chromo inh,G9a block
COc1ccc(/C=c2/sc3nc(-c4ccccc4)c(-c4ccccc4)n3c2=O)cc1,-16%,-3%,?,-22%,?,14µM*
O=C(O)/C=C/c1ccc(OCc2cccc(F)c2)cc1,1%,nt,-13%,14µM*,-2%,-29%
CC(=O)Nc1ccc(S(=O)(=O)NC(CSc2ccc(C(=O)O)cc2[N+](=O)[O-])C(=O)O)cc1 (configuration not stated),-21%,nt,?,-3%,55%,50µM*
O=S(=O)(Nc1cc2nc3ccccc3nc2n1Cc1ccccc1)c1ccc(Cl)cc1,56µM*,4µM*,-6%,19%,78%,15%[59 µM]
O=c1[nH]c(-c2ccc3c(c2)OCO3)nc2c1sc(=S)n2-c1ccccc1,12%,16%,0%,-7%,30%,-30%
O=C(NCc1ccc(Cl)cc1)c1cc(-c2cccs2)on1,25µM*,10%,-30%,-15%,22%,?
Oc1ccc(N2CCN(CC(O)c3ccccc3)CC2)cc1 (configuration not stated),50µM*,nt,-35%,56µM*,?,8.9µM*
COCCNC(=O)C1Nc2ccc(OC(F)(F)F)cc2C2C=CCC12 (configuration not stated),nt,nt,nt,-17%,40%,nt
Cc1noc(C)c1S(=O)(=O)N(C)C[C@H]1Oc2c(NC(=O)C3CCCCC3)cccc2C(=O)N([C@H](C)CO)C[C@@H]1C,nt,0%,nt,-5%,40%,nt
CN(C)CCCN(C(=O)c1ccc(S(=O)(=O)N(C)C)cc1)c1nc2cc3c(cc2s1)OCO3,-1%,-19%,?,-26%,11%,50µM*
C#CCOCCOCCOCCNc1nc(N2CCN(C(=O)[C@H](CCCCN)n3cc(CN)nn3)CC2)nc(N2CCN(C(=O)[C@H](CC(N)=O)n3cc(C(N)[C@H](C)CC)nn3)CC2)n1 (some centres not stated),nt,-8%,nt,40µM*,15%,nt
N#Cc1ccc(C(=O)CN2CCN(c3ccccc3)CC2)cc1,-3%,nt,-27%,-21%,25%,28µM*
